# For some assays here: Entries with a potency or affinity are not part of this list.
# Key:
# Set-up in all cases: scale not given: direction of the effect not stated beside the values
# [1] = biological target: Protein translocase subunit SecA (Escherichia coli (strain K12)) (UniProt P10408); experiment: Assay to Identify E. coli SecA ATPase Inhibitors; type: functional; details: 30 µM
# [2] = biological target: T1, Ubiquitin-activating enzyme e1, putative (Leishmania donovani (strain BPK282A1)) (UniProt E9BSI1); experiment: Leishmania donovani Ubiquitin Activating Enzyme (LdE1); type: functional; details: 30 µM
# T1 sequence (whole entry): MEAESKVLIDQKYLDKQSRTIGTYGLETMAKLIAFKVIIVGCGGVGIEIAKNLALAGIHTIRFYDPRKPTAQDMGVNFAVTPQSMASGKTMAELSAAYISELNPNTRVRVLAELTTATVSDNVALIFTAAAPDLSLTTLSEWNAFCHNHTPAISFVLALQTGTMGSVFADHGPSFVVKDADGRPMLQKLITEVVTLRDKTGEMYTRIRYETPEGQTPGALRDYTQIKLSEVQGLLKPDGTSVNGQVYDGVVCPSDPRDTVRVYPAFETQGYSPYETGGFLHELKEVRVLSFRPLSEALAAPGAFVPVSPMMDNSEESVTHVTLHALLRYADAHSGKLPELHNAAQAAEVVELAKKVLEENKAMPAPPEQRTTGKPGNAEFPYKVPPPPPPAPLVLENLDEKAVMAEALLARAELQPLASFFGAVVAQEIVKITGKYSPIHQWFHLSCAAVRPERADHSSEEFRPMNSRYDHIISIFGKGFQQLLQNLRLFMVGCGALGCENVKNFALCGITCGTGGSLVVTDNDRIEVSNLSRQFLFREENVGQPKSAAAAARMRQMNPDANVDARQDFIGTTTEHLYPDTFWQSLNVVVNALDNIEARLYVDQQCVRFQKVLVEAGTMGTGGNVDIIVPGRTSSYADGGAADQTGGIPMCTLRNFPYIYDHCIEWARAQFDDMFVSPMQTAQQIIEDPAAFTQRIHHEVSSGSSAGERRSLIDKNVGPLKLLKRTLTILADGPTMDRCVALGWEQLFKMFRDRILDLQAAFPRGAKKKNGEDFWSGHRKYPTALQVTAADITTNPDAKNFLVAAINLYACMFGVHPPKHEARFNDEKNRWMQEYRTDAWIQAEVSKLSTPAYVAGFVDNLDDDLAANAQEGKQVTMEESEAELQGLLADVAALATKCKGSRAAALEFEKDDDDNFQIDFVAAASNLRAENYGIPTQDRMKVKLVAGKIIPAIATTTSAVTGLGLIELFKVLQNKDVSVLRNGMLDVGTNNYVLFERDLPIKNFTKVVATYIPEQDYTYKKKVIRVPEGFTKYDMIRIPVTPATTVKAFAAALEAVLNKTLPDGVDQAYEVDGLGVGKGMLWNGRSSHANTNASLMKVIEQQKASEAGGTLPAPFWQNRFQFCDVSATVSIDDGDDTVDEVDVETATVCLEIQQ
# [3] = biological target: AMP-activated protein kinase, AMPK (Homo sapiens) (UniProt P54646+O43741+P54619+Q9UGJ0+Q9Y478+Q13131+Q9UGI9); experiment: AMP-dependent Kinase enzyme assay. An in vitro enzyme assay that detects ADP turnover that is directly proportional to AMPK activity. This uses naive AMPK that is activated during the assay with MK-8722; type: functional; details: 30 µM
# [4] = biological target: Sialic acid-binding Ig-like lectin 9 (Homo sapiens) (UniProt Q9Y336); experiment: Hs-Siglec9 ALPHAscreen SOP 20170721; details: 10 µM
# Sialic acid-binding Ig-like lectin 9 (Homo sapiens), sequence (Q9Y336 whole entry): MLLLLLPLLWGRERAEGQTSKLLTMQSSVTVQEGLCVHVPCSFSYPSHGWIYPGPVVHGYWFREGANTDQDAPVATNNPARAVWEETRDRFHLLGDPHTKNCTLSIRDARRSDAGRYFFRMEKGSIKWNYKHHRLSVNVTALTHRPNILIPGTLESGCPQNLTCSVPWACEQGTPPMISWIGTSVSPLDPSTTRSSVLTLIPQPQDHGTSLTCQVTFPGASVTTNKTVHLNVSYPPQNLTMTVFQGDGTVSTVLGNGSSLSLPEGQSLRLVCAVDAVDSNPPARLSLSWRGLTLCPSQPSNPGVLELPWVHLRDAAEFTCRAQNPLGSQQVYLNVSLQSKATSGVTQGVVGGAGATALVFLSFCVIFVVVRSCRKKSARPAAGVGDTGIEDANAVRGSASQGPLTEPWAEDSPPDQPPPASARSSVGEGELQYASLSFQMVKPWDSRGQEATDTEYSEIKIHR
# Trypanosoma cruzi = experiment: Trypanosoma cruzi phosphomannomutase and mannose-1-phosphate guanylyltransferase assay; type: functional; details: 10 µM
# [5] = biological target: T2, Arginase-2, mitochondrial (Homo sapiens) (UniProt P78540); experiment: in vitro enzyme assay to detect the production of urea directly proportional to the activity of Arginase II; type: functional; details: 33.3 µM; further: in the data most compounds retested in dose-response had high values
# T2 sequence (whole entry): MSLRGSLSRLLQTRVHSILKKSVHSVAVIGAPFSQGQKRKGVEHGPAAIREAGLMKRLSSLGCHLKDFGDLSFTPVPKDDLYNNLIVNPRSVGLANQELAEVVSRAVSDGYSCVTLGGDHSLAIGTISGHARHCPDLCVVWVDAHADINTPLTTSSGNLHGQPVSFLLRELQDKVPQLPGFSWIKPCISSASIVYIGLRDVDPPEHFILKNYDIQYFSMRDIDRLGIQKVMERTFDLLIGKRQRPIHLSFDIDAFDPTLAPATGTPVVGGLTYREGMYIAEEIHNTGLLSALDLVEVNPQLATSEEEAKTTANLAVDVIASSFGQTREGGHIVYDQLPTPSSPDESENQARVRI
# [6] = biological target: T3, Proteasome subunit beta (Trypanosoma cruzi) (UniProt O96673); experiment: Trypanosoma cruzi proteasome chymotrypsin-like activity (TcProtChymo) assay.; further: in the data most compounds retested in dose-response had high values; type: functional; details: 9.37 µM
# T3 sequence (whole entry): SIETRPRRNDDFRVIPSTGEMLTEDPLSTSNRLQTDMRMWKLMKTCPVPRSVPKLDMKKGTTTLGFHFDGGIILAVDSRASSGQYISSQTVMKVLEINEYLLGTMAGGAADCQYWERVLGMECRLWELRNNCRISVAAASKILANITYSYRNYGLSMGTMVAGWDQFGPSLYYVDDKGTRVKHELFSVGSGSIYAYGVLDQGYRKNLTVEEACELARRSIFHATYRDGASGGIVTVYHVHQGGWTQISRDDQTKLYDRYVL
# Homo sapiens = species on record: Homo sapiens; experiment: To identify inhibition of the IFN signalling (Jak-Stat) pathway via expression of an eGFP reporter gene under the control of an IFN-stimulated response element (ISRE) containing MxA promoter.; type: functional; details: 30 µM
# [7] = biological target: T4, Tyrosyl-tRNA synthetase, putative (Trypanosoma cruzi (strain CL Brener)) (UniProt Q4DSP6); experiment: Trypanosoma cruzi tyrosyl tRNA synthetase (TcYRS) _High Tyrosine SOP; type: functional; details: 30 µM; further: in the data most compounds retested in dose-response had high values
# T4 sequence (whole entry): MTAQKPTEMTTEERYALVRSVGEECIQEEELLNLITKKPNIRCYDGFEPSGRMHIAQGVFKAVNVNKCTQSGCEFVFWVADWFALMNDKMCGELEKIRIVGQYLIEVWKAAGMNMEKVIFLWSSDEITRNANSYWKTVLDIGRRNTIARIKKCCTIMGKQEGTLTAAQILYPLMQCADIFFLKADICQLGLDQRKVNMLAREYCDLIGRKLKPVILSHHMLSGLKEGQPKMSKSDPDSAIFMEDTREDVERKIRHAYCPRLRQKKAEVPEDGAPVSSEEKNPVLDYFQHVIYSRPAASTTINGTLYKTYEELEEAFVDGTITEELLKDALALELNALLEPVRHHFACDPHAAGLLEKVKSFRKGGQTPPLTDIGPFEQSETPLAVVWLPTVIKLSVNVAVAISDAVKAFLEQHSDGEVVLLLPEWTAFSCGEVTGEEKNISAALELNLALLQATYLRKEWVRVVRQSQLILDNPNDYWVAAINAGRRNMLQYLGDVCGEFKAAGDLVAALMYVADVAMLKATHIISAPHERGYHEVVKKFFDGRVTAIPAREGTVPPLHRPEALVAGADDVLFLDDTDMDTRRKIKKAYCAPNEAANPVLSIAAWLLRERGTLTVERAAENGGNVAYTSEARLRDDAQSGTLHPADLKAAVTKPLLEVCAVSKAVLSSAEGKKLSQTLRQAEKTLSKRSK
# [8] = biological target: T4, Tyrosyl-tRNA synthetase, putative (Trypanosoma cruzi (strain CL Brener)); experiment: Trypanosoma cruzi tyrosyl tRNA synthetase (TcYRS) SOP; type: functional; details: 30 µM
# [9] = biological target: Chromo domain-containing protein 1 (Saccharomyces cerevisiae (strain ATCC 204508 / S288c) (Baker's yeast)) (UniProt P32657); experiment: ScCHD-1 Enzyme Inhibition Assay; type: functional; details: 30 µM; further: in the data most compounds retested in dose-response had high values
# Chromo domain-containing protein 1 (Saccharomyces cerevisiae (strain ATCC 204508 / S288c) (Baker's yeast)), sequence (P32657 whole entry, the tested form may be a part): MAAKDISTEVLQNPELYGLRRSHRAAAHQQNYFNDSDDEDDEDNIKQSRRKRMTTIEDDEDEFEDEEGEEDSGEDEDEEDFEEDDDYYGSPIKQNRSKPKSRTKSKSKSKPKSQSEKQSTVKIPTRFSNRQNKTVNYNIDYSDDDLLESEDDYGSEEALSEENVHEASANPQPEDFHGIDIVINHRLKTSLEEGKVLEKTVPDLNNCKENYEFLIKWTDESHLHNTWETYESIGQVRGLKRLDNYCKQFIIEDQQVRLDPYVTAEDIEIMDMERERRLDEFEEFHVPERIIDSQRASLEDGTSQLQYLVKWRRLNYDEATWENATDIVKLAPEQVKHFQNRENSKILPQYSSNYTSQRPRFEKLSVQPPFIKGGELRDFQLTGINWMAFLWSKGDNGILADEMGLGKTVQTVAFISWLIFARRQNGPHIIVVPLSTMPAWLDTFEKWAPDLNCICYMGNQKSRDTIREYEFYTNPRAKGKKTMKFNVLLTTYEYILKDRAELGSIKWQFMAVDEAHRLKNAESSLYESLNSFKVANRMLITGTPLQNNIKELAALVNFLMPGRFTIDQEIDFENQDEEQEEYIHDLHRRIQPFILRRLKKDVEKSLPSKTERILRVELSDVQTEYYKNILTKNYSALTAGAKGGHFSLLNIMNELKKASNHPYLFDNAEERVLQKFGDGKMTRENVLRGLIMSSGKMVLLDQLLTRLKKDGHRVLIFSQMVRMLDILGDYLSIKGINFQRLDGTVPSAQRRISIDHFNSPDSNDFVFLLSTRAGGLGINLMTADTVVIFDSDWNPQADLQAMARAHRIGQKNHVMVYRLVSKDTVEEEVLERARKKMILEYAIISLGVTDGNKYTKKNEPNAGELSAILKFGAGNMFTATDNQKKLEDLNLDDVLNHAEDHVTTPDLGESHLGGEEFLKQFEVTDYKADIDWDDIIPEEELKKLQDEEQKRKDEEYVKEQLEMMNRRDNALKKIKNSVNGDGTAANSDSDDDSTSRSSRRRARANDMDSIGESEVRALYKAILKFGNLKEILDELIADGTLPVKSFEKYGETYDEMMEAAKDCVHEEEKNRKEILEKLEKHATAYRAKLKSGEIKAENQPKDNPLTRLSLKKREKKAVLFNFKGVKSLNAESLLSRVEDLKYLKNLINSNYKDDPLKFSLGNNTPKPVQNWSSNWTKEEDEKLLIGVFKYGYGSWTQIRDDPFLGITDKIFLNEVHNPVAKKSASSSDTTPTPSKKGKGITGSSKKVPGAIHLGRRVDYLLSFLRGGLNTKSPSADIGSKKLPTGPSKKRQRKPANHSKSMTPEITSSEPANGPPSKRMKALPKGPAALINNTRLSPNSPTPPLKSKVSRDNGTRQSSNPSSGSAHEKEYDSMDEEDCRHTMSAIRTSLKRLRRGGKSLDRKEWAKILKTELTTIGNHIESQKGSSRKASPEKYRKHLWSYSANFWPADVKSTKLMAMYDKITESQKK
# Protein translocase subunit SecA (Escherichia coli (strain K12)), sequence (P10408 whole entry): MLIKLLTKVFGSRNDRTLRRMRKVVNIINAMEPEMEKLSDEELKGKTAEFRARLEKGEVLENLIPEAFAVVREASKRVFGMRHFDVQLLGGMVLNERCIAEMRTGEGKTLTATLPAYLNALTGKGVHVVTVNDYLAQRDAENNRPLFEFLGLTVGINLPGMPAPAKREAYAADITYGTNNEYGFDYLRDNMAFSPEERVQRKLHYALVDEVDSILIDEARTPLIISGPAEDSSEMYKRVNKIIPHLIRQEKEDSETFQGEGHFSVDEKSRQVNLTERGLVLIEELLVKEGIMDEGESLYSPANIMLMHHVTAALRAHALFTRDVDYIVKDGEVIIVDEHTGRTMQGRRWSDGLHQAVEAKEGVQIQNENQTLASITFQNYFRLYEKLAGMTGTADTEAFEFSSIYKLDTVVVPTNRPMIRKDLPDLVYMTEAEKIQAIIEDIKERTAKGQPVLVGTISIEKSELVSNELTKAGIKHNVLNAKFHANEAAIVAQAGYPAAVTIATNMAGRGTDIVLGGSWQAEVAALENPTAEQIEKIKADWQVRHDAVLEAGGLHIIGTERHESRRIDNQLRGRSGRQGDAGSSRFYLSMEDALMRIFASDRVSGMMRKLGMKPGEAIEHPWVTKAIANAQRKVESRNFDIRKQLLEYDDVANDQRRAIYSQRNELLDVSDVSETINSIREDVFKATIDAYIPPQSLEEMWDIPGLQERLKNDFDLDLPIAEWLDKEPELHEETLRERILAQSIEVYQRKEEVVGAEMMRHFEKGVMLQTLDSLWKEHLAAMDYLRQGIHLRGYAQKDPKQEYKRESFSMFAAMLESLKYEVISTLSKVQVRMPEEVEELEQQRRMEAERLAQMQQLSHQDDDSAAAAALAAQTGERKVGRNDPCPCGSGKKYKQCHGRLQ
Compound,Percent Effect [1] [%],Percent Effect [2] [%],Percent Effect [3] [%],Percent Effect [4] [%],Percent Effect (Trypanosoma cruzi) [%],Percent Effect [5] [%],Percent Effect [6] [%],Percent Effect (Homo sapiens) [%],Percent Effect [7] [%],Percent Effect [8] [%],Percent Effect [9] [%]
O=C(Nc1cc(F)ccc1OCC1CCCO1)c1ccc(O)nc1 (configuration not stated),-4.33,7.79,8.03,-2.88,8.91,-14.5,11.4,-5.06,3.81,14.1,-22.2
Cc1ncsc1C(=O)Nc1cccc(OCC(F)F)n1,-4.44,2.63,10.6,1.18,-4.19,-8.28,22.5,31.7,3.19,7.79,-0.476
Cc1cccc(NC2CCN(C(=O)Nc3cccc4[nH]ccc34)CC2)n1,-6.98,17.7,-19.6,10.2,6.7,-7.22,3.85,-7.19,4.43,16.5,-8.65
CN(Cc1nnc(C2CC2)n1C)C(=O)c1ccnc(OC2CCC2)c1,-5.02,2.7,2.08,2.83,3.09,1.43,6.21,-9.69,0.529,-2.44,-2.68
CS(=O)(=O)N1CC[C@]2(C[C@@H](OCC3CCC3)CO2)C1,-3.98,16.2,-8.34,20.7,2.64,1.24,11.6,-1.67,5.38,18.5,-5.25
O=C(CCc1nccs1)N1CCC(N2CCNC2=O)CC1,-3.04,13.7,-3.05,-5.29,-3.33,1.82,12.6,12.7,5.38,12.5,-3.97
Cc1occc1C(=O)N1CCc2ncnc(-c3cnn(C)c3)c2CC1,-2.67,-5.41,-4.37,0.728,6.75,-1.24,4.21,4.88,1.07,3.7,-4.52
CN(C)CC1CN(Cc2cccc(C(=O)N(C)C)c2)CCO1 (configuration not stated),-4.12,20.8,-4.76,-4.42,-0.562,3.56,14.7,20.8,10.7,14.6,-5.94
CCOCC1CN(S(=O)(=O)N(C)C)Cc2cnn(C)c21 (configuration not stated),-2.24,5.48,-0.778,4.27,-5.16,-8.38,4.71,11.6,7.29,1.24,-2.91
COCCCNC(=O)CN1CCCC1c1c(C)nn(C)c1Cl (configuration not stated),-8,8.86,-7.07,-3.46,2.15,2.37,7.38,-0.237,1.04,-7.59,-25.1
Cc1noc(CN2CCN(CC(C)O)CC2)n1 (configuration not stated),-0.907,8.11,-4.38,4.09,0.195,1.25,9.21,-0.0675,6.93,8.54,-4.47
CCCc1nc(C(C)(C)NC(=O)C2CC(=O)N(CC3CC3)C2)no1 (configuration not stated),-3.09,10.8,-4.68,-4.84,-6.78,2.4,-5.75,14.8,2.97,11,5.6
COCCn1ccc(=O)c(OCC(=O)Nc2ccccc2)c1C,-2.63,6.67,2.07,6.98,1.38,1.23,19.4,-6.23,1.06,20.5,-0.358
O=C(CCNc1ncccn1)NCCOc1ccc2c(c1)CCC2,-3.51,15.8,-0.433,-5.56,-4.39,-2.52,6.68,1.31,5.42,18.5,-3.74
CCn1ncc(CN2CCc3c(nc(-c4cccnc4)[nH]c3=O)C2)c1C,-4.9,5.33,9.46,2.36,7.87,0.699,10.3,2.75,5.32,11.5,-4.43
Cc1cnc(N2CCC3(CCCN(c4ccc(C)nn4)C3)C2)nc1 (configuration not stated),1.3,11,1.6,7.43,-6.35,-21.6,13.1,33.6,6.25,13.6,-5.51
Cc1cc(C(=O)N2CCCC(n3cncn3)C2)c(C)n1C1CC1 (configuration not stated),-2.41,-3.8,2.66,1.98,1.54,2.37,-1.54,-3.71,2.08,2.53,11.1
CN1N=C(C(=O)Nc2cc(F)ccc2OCC2CCCO2)CCC1=O (configuration not stated),-1.5,-5.2,12,2.24,7.3,-6.41,6.25,-6.34,1.94,2.44,-8.4
Cc1cc(F)ccc1S(=O)(=O)NCc1cccc(C(=O)N2CCCC2)c1,-5.18,15.6,2.25,0.935,2.64,-12,2.34,26.5,6.67,9.41,-12.9
O=C(Nc1ccc(CCN2CCC(O)CC2)cc1)C1CCOCC1,-1.94,2.7,-6.78,11.5,4.18,-1.66,1.98,3.22,5.94,11,-3.93
Cc1cc(NC(=O)CN2CCCC2c2noc(C3CC3)n2)no1 (configuration not stated),-4.72,13.7,11.2,9.93,5.68,-0.909,16.9,5.99,3.23,15,22.7
O=C(CCc1ccsc1)NCC1CCN(c2ccccc2)C1 (configuration not stated),0.538,-6.94,-4.41,-4.12,-6.51,5.3,18.4,9.93,6.32,7.69,-1.39
